Screens deposited in PubChem BioAssay by National Center for Advancing Translational Sciences (NCATS).
A selection: hits, their analogues and other compounds. The true share with any hit is near 2.1%.
Mito fusion act – blocks mitochondrial division or promotes mitochondrial fusion; S. cerevisiae fusion-defective mutant growth rescue, CellTiterGlo 48 h; Potency, µM (titrated, usually from 46.1 µM), hits mostly activators; actives 0.23% (n = 320,000); note: nearly all actives have a fitted effect of over 45% in size
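Growth-rescue viability read-out: after 48 h at the non-permissive 37C in glycerol/ethanol YPEG, yeast mitochondrial fusion mutants are measured by CellTiterGlo luminescence; compounds (23 nl pinned per well) restoring growth score as division inhibitors or fusion activators.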
Abeta rescue – restores growth of yeast expressing A-beta42 peptide. yeast expressing A-beta42, growth rescue, OD600, 48 h; response scale: 0% DMSO, 100% iron-clioquinol control. Potency, µM (titrated, usually from 46.1 µM), most hits filed as activators. actives 0.063% (n = 410,000). AID 1347071; note: nearly all actives have a fitted effect of over 55% in size
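Yeast growth medium received pinned compounds, then yeast cells expressing toxic A-beta were added; plates incubated at 30 C for 48 hr. Growth read as absorbance at 600 nm, normalized to DMSO and equimolar FeCl3 plus clioquinol controls.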
AT treatment – potential ataxia-telangiectasia treatment | actives 0.19% (n = 320,000) | F2112 A-T fibroblasts, KAP-1 phosphorylation AlphaLISA; neocarzinostatin DNA damage 30 min before lysis | Potency, µM (titrated, usually from 57.5 µM), actives largely listed as activators; note: nearly all actives have a fitted effect of over 45% in size
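ATM-like activity read as KAP-1 phosphorylation via AlphaLISA donor/acceptor antibody pairs after lysis and 6 hr at 25C. Cells were ATM-null patient fibroblasts (F2112, hTERT), dosed 60 min, then exposed to the DSB inducer NCS for 30 min.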
aSyn yeast inh – inhibitors of alpha-synuclein toxicity in yeast; Yeast expressing alpha-synuclein, growth rescue, BacTiter-Glo, 24 h; Potency, µM (doses to about 46.1 µM), most hits filed as activators; actives 0.14% (n = 370,000); AID 652106; note: nearly all actives have a fitted effect of over 65% in size
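Readout is rescue of growth in alpha-synuclein-expressing yeast, so inhibitors of toxicity appear as activators. Growth after 24 hr at 30 deg C in galactose medium is quantified by luminescence.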
GRP78 ERSR act – induces the endoplasmic reticulum stress response in human glioma cells; U87-MG GRP78 promoter luciferase reporter, 16 h; Potency, µM, usual class: activators; actives 0.02% (n = 420,000); AID 602332; note: series mostly up to about 76 µM; nearly all actives have a fitted effect of over 35% in size
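ERSR induction read as luciferase luminescence (Bright-Glo, 10 min at room temperature) in stably transfected human U87-MG glioma cells exposed to compounds for 16 h, using GRP78 as sensor.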
TDP-43 yeast inh – TDP-43 toxicity inhibition in yeast | TDP-43 expressing yeast growth rescue, BacTiter-Glo, 24 h | Potency, µM (series often up to 46.1 µM), usual class: activators | actives 1.8% (n = 410,000); note: nearly all actives have a fitted effect of over 50% in size
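Cell-based yeast growth screen: TDP-43 expression induced in galactose, inoculum OD600=0.02 after raffinose pregrowth to mid-log. Read-out BacTiter-Glo luminescence at 24 hr, 30 deg C; inhibition of toxicity seen as signal increase.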
Hits are given with their value; 0 = inactive; ? = inconclusive; - = no result shown; [ ] = remark or other dose. Calls come from the whole dose curve; as a rule, active = well fitted curve in the direction sought with a large enough effect; inconclusive = small, poorly fitted or top-dose-only effect, or another doubt; inactive = no such curve, though single readings can be large; an effect the other way counts as inactive or inconclusive.

SMILES	Mito fusion act	Abeta rescue	AT treatment	aSyn yeast inh	GRP78 ERSR act	TDP-43 yeast inh
CC1CCc2nc(NC(=O)c3ccco3)sc2C1 (stereo unspecified)	0	0	0	0	0	0
Oc1ccccc1-c1nc(/C=C/c2ccccc2Cl)nn1-c1ccccc1	-	0	-	0	0	0
Nc1nonc1-c1noc(-c2ccccc2Br)n1	0	0	0	0	0	13µM
Cc1nc(C)c(C(=O)NCc2nc(-c3cccc(NC(=O)c4ccccn4)c3)oc2C)s1	-	-	-	-	0	-
N#Cc1c2ccccc2nc2ccccc12	0	0	0	?	0	11µM
CCN(C(=O)c1cc2c(=O)n3cccc(C)c3nc2n1CCCOC)C1CCCCC1	0	0	35.5µM	0	0	?
O=C1Cc2cc([N+](=O)[O-])ccc2N1c1c(Cl)cccc1Cl	0	0	0	0	0	20µM
CCOC(=O)Nc1ccc2c(c1)C(=NNC(=S)NC)c1ccccc1-2	-	0	-	0	0	25µM
O=C(NCC1CCOCC1)c1ccc(-c2ccc(F)c(F)c2)c2ccoc12	-	0	-	0	0	25µM
O=C(OCn1ncc(Cl)c(Cl)c1=O)c1ccc(C(F)(F)F)cc1	0	0	0	0	0	4µM
O=C1Cc2ccccc2C(=O)N1OCc1ccc(Cl)cc1	0	0	0	0	0	?
c1ccc(NC2=NCCN2CC2CCC2)cc1	0	0	0	0	0	0
Cc1ccc(C)c(N2CCN(C(=O)Cn3ncc4c(=O)oc5ccccc5c43)CC2)c1	-	0	-	-	0	0
CCC1CN(CC(=O)NC(C)c2c(C)nn(C)c2C)Cc2cc(OC)ccc2O1 (stereo unspecified)	-	-	-	-	0	-
CN1CCN(S(=O)(=O)c2ccc(Sc3nnnn3-c3ccccc3)c([N+](=O)[O-])c2)CC1	0	0	0	0	0	0
CC(C)(C)c1nnc(N/N=C/c2ccccc2O)n(N)c1=O	0	11µM	0	18µM	0	0
COCC(=O)Nc1cc(C(=O)N2CCc3c(Cl)cccc3C2)c2c(c1)nc(-c1ccncc1)n2C	-	-	-	-	0	-
COc1c(N2CCN(C(=S)NC3CC4CCC3C4)C(C)C2)c(F)cc2c(=O)c(C(=O)O)cn(C3CC3)c12 (stereo unspecified)	0	0	28µM	0	0	0
N#Cc1cn(CCOc2ccc(F)cc2)c2ccccc12	0	?	0	0	0	20µM
O=C(COc1ccccc1)NNC(=O)c1ccc(Cl)cc1	0	0	0	0[1.84 µM]	0	0
O=C(c1cc(-c2ccc3c(c2)OCO3)on1)N1CCN(c2ccccc2)CC1	0	0	-	0	0	0
CCSc1nnc(NC(=O)c2ccccc2)s1	0	0	0	0	0	0
Cc1ccc(C)c(NC(=O)N2CCc3ccccc3C2)c1	0	0	0	0	0	20µM
Cc1ccc(N2CCN(C(=O)c3c(C)oc4nc(C)nc(N5CCCC5)c34)CC2)c(C)c1	-	0	-	-	0	25.1µM
CC(NC(=O)COC(=O)/C=C/c1ccc(Cl)cc1)c1ccccc1 (stereo unspecified)	0	0	3.2µM	0	0	0
SMILES	Mito fusion act	Abeta rescue	AT treatment	aSyn yeast inh	GRP78 ERSR act	TDP-43 yeast inh
COc1ccc(NN=Nc2ccc([N+](=O)[O-])cc2)cc1	0	?	0	0	0	17.8µM
COc1ccc(Oc2c(O)c3ccccc3n(C)c2=O)cc1	?	0	0	0	0	0
COc1ccc(C2=C(c3ccccc3)OC(OC)c3cc(F)ccc32)cn1 (stereo unspecified)	-	?	-	?	-	16µM
C[N+](C)(CCCCCC[N+](C)(C)C1c2ccccc2-c2ccccc21)C1c2ccccc2-c2ccccc21	-	-	-	-	0	-
Cc1ccc(S(=O)(=O)Nc2ccc3c(c2)c(C(=O)OC(C)C)c(C)n3S(=O)(=O)c2ccc(C)cc2)cc1	-	0	-	-	0	?
CCCn1nc(NC(=O)CC)c2cc3cccc(C)c3nc21	?	0	0	0	0	0
Cc1cc(Nc2ccc(Br)cc2)nc(C)n1	-	0	-	-	0	0
OCC1NCC(O)C(O)C1O (stereo unspecified)	0	-	-	0	0	-
Cc1ccc(C(=O)Nc2nc(-c3ccccn3)cs2)s1	?	?	0	3.55µM	0	?
Cc1cccc(C)c1Nc1nnc(SCC(=O)c2ccc(Br)s2)s1	18µM	?	0	?	0	0
N#C/C(=C\c1ccc(OC(F)F)cc1)C(=O)N1CCCCC1	0	0	0	13µM	0	?
O=C(/C=C/c1c(Cl)cccc1Cl)N1CCN(c2ncccn2)CC1	0	0	0	?	0	11µM
N#Cc1cnc(SCCc2ccccc2)nc1N	0	0	0	0	0	13µM
O/N=C/c1ccc(OCc2ccccc2F)c(Cl)c1	?	0	0	0	0	?
O=[N+]([O-])c1ccc(O/N=[N+](\[O-])N2CCCC2)c([N+](=O)[O-])c1	-	-	-	0	0	-
COc1ccc([C@H]2CC(=O)C=C(c3cccc(Br)c3)C2)cc1	?	0	0	?	0	22µM
COc1cccc(-c2nnc(SCc3cccnc3)o2)c1	0	0	0	0	0	13µM
O=C(Nc1nc2c(s1)CCCC2)c1ccc2ncsc2c1	0	0	0	0	0	13µM
CCC1C(=O)NCCN1Cc1ccc2c(c1)CN(Cc1cccc(OC)c1OC)CCO2 (stereo unspecified)	-	-	-	-	0	-
OC(c1ccc(F)cc1)c1nc(-c2cccc(F)c2)cs1 (stereo unspecified)	-	0	-	0	0	11.2µM
Clc1ccc(-c2cc3ccccc3[nH]2)cc1	0	0	0	0	0	10µM
Cc1ccc(-c2c(CN3CCN(c4cc(Cl)ccc4C)CC3)csc2C)cc1	-	0	-	-	0	?
O=C(c1cccnc1)C1CCCN(Cc2ccc3c(c2)CN(C(=O)c2ccc4[nH]ccc4c2)CCO3)C1 (stereo unspecified)	-	-	-	-	0	-
O=C(NCCCOc1ccc([N+](=O)[O-])cc1Cl)OCc1ccccc1	-	0	-	?	0	15.8µM
CCNC(=O)c1sc2ncnc(NCCCN3CCOCC3)c2c1C	-	-	-	-	0	-
O=C(NCc1ccccc1)c1ccc(CSc2nc3cccnc3n2Cc2cccc(F)c2)cc1	-	0	-	-	0	0
